According to PubChem BioAssay (NCI):
Where “and” joins values, the source holds several entries; their conditions need not be identical. Identical values can stand only once. About 83,000 compounds went through this panel and 20% of them were active in at least one assay; those are over-represented in the sample as a whole.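 Method: cells in 96-well plates; compound added at one concentration; 48 h incubation; percent growth measured; values under 10 scored active.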 Calls of active or inactive are those of the source.

test system: MDA-MB-468 breast; assay: NCI-60 one-dose screen, 48 h (100 = growth as untreated, 0 = no growth, -100 = all killed); details: 10 µM unless noted

Row | Compound | growth
1 | COc1cc(C2CC(=O)Nc3c2c(C)nn3-c2nc3ccccc3[nH]2)c(OC)c2c1OCO2 (centres undefined) | 36.7% (inactive)
2 | N=C(N)c1ccc(-c2ccc(-c3ccc(Cl)cc3Cl)s2)cc1 | -57.1% (active)
3 | O=[N+]([O-])c1ccc(-c2cn3nc(-c4c[nH]c5ccccc45)sc3n2)cc1 | 96% (inactive)
4 | COc1cc(NC(=O)c2cncnc2Nc2ccc3c(ccn3Cc3cccc(F)c3)c2)cc(OC)c1 | 42.8% (inactive)
5 | N#Cc1c(NC(=O)c2cccc(Br)c2)sc2c1CCCC2 | 59.3% (inactive)
6 | O=C(c1ccc(F)c(Cl)c1)N1c2ccccc2Sc2ccccc21 | 63.1% (inactive)
7 | CCCc1n(Cc2ccc3ccccc3c2)c2ccccc2[n+]1Cc1ccc2ccccc2c1 | -44.7% (active)
8 | COc1cc2c(Nc3ccc(NC(=O)Nc4ccc(Cl)c(C(F)(F)F)c4)c(Cl)c3)ncnc2cc1OCCCN1CCN(C)CC1 | -70.1% (active)
9 | C(=N\Nc1ncc(-c2cc3cc4c(cc3o2)OCO4)s1)/c1ccco1 | 27.3% (inactive)
10 | CC(=O)NCC1c2c(n(C)c3c(Cl)c(Cl)ccc23)C(=O)NC1(C)C (centres undefined) | 109% (inactive)
11 | CCCc1nn(C)c2c(=O)[nH]c(-c3cc(S(=O)(=O)N4CCN(C)CC4)ccc3OCC)nc12 | 110% (inactive)
12 | Oc1ccccc1/C=N\NC(=S)N/N=C/c1ccccc1O | 32.2% (inactive) and 11.3% (inactive)
13 | O=C(Nc1ccc(OS(=O)(=O)c2ccc(F)cc2)cc1)c1ccc(Cl)cc1 | 98% (inactive)
14 | CCOC(=O)c1c(Nc2nc3ccccc3s2)sc2c1CCC(=O)C2 | 94.8% (inactive)
